Here are results for five compounds from PubChem BioAssay (NCATS).

Records with an inconclusive call do not appear. The source made the active and inactive calls. Unless noted, calls follow the shape of the dose curve; as a rule, active = well fitted curve in the direction sought with a large enough effect; inconclusive = small, poorly fitted or top-dose-only effect, or another doubt; inactive = no such curve, though single readings can be large; an effect the other way counts as inactive or inconclusive.

Test [1] deals with Chromobox protein homolog 1 (Homo sapiens) (UniProt P83916). The test can be described thus: qHTS Validation Assay for Inhibitors of HP1-beta Chromodomain Interactions with Methylated Histone Tails (AID 488953). Also: nearly all actives have a fitted effect of over 50% in size. Also: potency is read from the fitted curve at half-maximal effect. The essentials: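 50 nM HP1-beta + 50 nM biotin-H3(1-18)K9me3, PBS pH 7.4, 0.01% Tween-20, 30 min RT; compound added, 30 min RT; AlphaScreen beads 10 ug/mL final, 30 min dark; luminescence read.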

Test [2] deals with Methanococcus maripaludis chaperonin (MmCpn) (UniProt Q6LX38). Briefly: High-Throughput Screening for Modulators of Cytosolic Chaperonin Activity: MmCpn Primary Screen (AID 488978).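 Also: 50 nM MmCpn enzyme hydrolysing 30 µM ATP at 37 °C; 0% is about no effect.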 A digest of the protocol:
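Measures ATPase turnover of the M. maripaludis chaperonin (50 nM final) against 30 uM ATP over 10 min at 37C, with compound added 5 min beforehand at room temperature. ADP is quantified by HTRF immunodetection.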

The target of test [3] is Thyrotropin receptor (Homo sapiens) (UniProt P16473). Briefly: qHTS Assay for Antagonists of the Thyroid Stimulating Hormone Receptor (AID 488980). Also: series mostly up to about 58 µM; 0% is about no effect. The essentials: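 Cells expressing human TSHR (HEK293) are dispensed in HBSS/HEPES containing 70 uM RO 20-1724, compound is added, then TSH at EC80 (4 nM final). Antibody in lysis buffer follows, 30 minutes at room temperature before HTRF detection.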
For orientation: Quantitative high-throughput screening tests each substance at several concentrations.

Test [4] concerns the target D(1A) dopamine receptor (Homo sapiens) (UniProt P21728). Briefly: HTS Assay for Allosteric Agonists of the Human D1 Dopamine Receptor: Primary Screen for Agonists (AID 488981). Also: 0% is about no effect. The essentials:
(§1)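 Tetracycline-induced HEK293 Trex D1 cells with forced coupling to calcium, loaded with no-wash calcium dye; kinetic fluorescence read 180 s after compound addition for agonism, then a further 180 s after an EC20 dopamine challenge for potentiation.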

Test [5] shares this target. The test can be described thus: HTS Assay for Allosteric Agonists of the Human D1 Dopamine Receptor: Primary Screen for Potentiators (AID 488982). Also: 0% is about no effect. A digest of the protocol: as §1
For test [6] the target is unchanged. Briefly: HTS Assay for Allosteric Agonists of the Human D1 Dopamine Receptor: Primary Screen for Antagonists (AID 488983).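 Also: calcium flux response to an EC80 dopamine challenge measured with no-wash dye; % is scaled to controls: 0 for no effect and ±100 for the full control effect; nearly all actives have a fitted effect of over 65% in size.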 The essentials:
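Cells are induced with tetracycline and incubated overnight at 30 C, then loaded with calcium dye for 30 to 90 minutes at room temperature. Compound addition is followed by a 180 s read, then an EC80 dopamine addition and another 180 s read.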

Test [7] is described as follows: Validation screen for small molecules that induce genotoxicity in human embryonic kidney (HEK293T) cells expressing luciferase-tagged ELG1 (AID 493106). Also: potency is read from the fitted curve at half-maximal effect. A digest of the protocol:
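Luminescence from an ELG1-luciferase fusion serves as the read-out, rising when genetic stress elevates ELG1 protein. HEK293T reporter cells (2,000 per well) received 23 nL compound, incubated 16 hr at 37 °C, then ONE-Glo for 30 min at room temperature.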

The target in test [8] is ATPase family AAA domain-containing protein 5 (Homo sapiens) (UniProt Q96QE3). The test can be described thus: Validation screen for small molecules that inhibit ELG1-dependent DNA repair in human embryonic kidney (HEK293T) cells expressing luciferase-tagged ELG1 (AID 493107).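 Also: cells co-treated with the DNA-damaging agent 5-fluorouridine alongside compound; series mostly up to about 46 µM; % is scaled to controls: 0 for no effect and ±100 for the full control effect; inhibitors lower the ELG1-luciferase luminescence signal; nearly all actives have a fitted effect of over 70% in size.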 A digest of the protocol: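 Luminescence from ONE-Glo, developed 30 min at room temperature, served as read-out of ELG1-luciferase levels. Beforehand, reporter HEK293T cells received 5-fluorouridine plus test compound for 16 hr at 37 °C.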

The target of test [9] is Thyrotropin-releasing hormone receptor (Homo sapiens) (UniProt P34981). The test can be described thus: qHTS for Small Molecule Agonists and Allosteric Enhancers of Human TRH Receptor: Validation Screen for Agonists (AID 493127;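 active = calcium activation more than 3 SD above the typical response in the agonist read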;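 also: intracellular calcium rise by fluo-8 fluorescence before TRH EC20 addition; 0% is about no effect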). The conditions noted are these: TRH receptor agonist cell assay; at 2 µM; stronger effect = higher value. A digest of the protocol:
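Cells 2000/well, 10% FCS, 18 h 33.5C/5% CO2 → fluo-8 Ca dye, RT 30 min–1.5 h → FDSS baseline 10 × 1 s → compound added → 230 cycles (1 s/cycle) agonist mode. TRH controls.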

Test [10] deals with Galactokinase (Homo sapiens) (UniProt P51570). The test can be described thus: qHTS Validation Assay for Inhibitors of Human Galactokinase (GALK) (AID 493189). Also: 0% is about no effect. The essentials: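 Compounds were pin-transferred into ATP buffer, then GALK-galactose mix was added (final 5 nM enzyme, 100 uM galactose, 35 uM ATP). After 1 h at room temperature, remaining ATP was measured luminescently.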

Test [11] is described as follows: Validation screen for small molecules that induce DNA re-replication in SW480 colon adenocarcinoma cells (AID 504364). Also: potency is read from the fitted curve at half-maximal effect. The essentials: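 250 cells/well; compound pinned in; 48 hr, 37 C, 5% CO2; Hoechst added, 40 min; nuclear fluorescence imaged, 405 ex / 500-530 em; re-replication scored as increase in high-intensity nuclei.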
Test [12] deals with Phosphoglycerate kinase, glycosomal (Trypanosoma brucei brucei) (UniProt P07378). Briefly: qHTS Validation Assay to Find Inhibitors of Phosphoglycerate Kinase (AID 504547).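 Also: control wells lack PGK and mark full inhibition.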 A digest of the protocol:
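PGK activity was coupled to GAPDH (100nM final), which generates the unstable substrate 1,3-bisphosphoglycerate in-well. Reactions ran 60 minutes at room temperature in 100mM TEA pH 7.6, 5mM MgCl2, 0.01% Tween-20, then Kinase-Glo Plus luminescence was read.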

Test [13] has as its target phosphoglycerate mutase (Leishmania major) (UniProt Q4Q090). The test can be described thus: qHTS Validation Assay to Find Inhibitors of Phosphoglycerate Mutase (AID 504548). Also: potency is read from the fitted curve at half-maximal effect. The following applies: Potency: inhibition qHTS. The essentials:
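L. major PGAM (1.25nM final) was added to substrate buffer and pinned compound, incubated 45 minutes at room temperature, then Kinase-GloPlus added; luminescence read after 10 minutes. Buffer: 100 mM TEA pH 7.6, 5 mM MgCl2, 0.01% Tween-20.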

In test [14] the target is Ubiquitin carboxyl-terminal hydrolase 1 (Homo sapiens) (UniProt O94782). The test can be described thus: Inhibitors of USP1/UAF1: Pilot qHTS (AID 504865). Also: nearly all actives have a fitted effect of over 35% in size. Also: potency is read from the fitted curve at half-maximal effect. A digest of the protocol: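 Kinetic fluorescence assay: 1nM USP1/UAF1, 15 min compound preincubation, then 150nM Ub-Rho; 480/540 nm.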
A short description of test [15]: qHTS for Inhibitors of ATXN expression: Validation (AID 588378). Also: series mostly up to about 57 µM; % is scaled to controls: 0 for no effect and ±100 for the full control effect; nearly all actives have a fitted effect of over 75% in size. A digest of the protocol: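 Validation of ATXN2 expression inhibitors uses a cell-based luciferase fusion reporter in HEK293 cells, with 24 h compound exposure and paired viability (fluorescence) and reporter (luminescence) end-point reads.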
Test [16] can be described thus: qHTS for Inhibitors of Cell Surface uPA Generation: Validation Assay (AID 493164). Also: 0% is about no effect. The essentials:
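RAW 264.7 cells (4000/well) were plated overnight, then exposed for 18 h at 37 C, 5% CO2 to compounds in a 7-point 1:5 titration (2.45 nM–38.3 uM final). Intracellular ATP was read by ATP-Lite luminescence.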

Test [17] concerns the target Peptidyl-prolyl cis-trans isomerase NIMA-interacting 1 (Homo sapiens) (UniProt Q13526). Briefly: qHTS Validation Assay to Find Inhibitors of Pin1 (AID 504536; active = well fitted inhibition curve with a large enough effect in the polarisation, with a control signal flat, not every such curve was filed as active; the % refers to the polarisation;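 also: 0% = full Pin1 enzyme wells and -100% = no-enzyme wells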). A digest of the protocol:
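Fluorescence polarization competition: compounds (titration) displace HiFluor-488-labeled Pin1-1b peptide from Pin1 (0.3 uM final) in pH 7.5 HEPES buffer with DTT, 10 min at room temperature; %Activity normalized to no-enzyme wells, curves fitted.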

Test [18] is described as follows: qHTS for Inhibitors of ATXN expression: Validation of Cytotoxic Assay (AID 588349). Also: % is scaled to controls: 0 for no effect and ±100 for the full control effect. A digest of the protocol:
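Read-out: ATP-based luminescence (CellTiter Glo) reflecting viability of HEK293 cells after 72 hr incubation at 37 degrees C with a concentration series of each compound.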

A short description of test [19]: Nrf2 qHTS screen for inhibitors: Validation (AID 493153; active = well fitted inhibition curve with a large enough effect in the main read-out, with a control signal flat, not every such curve was filed as active). The following applies: Potency: luciferase luminescence; viability change: measured here: cytotoxicity max response. A digest of the protocol:
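Luminescence from an ARE-firefly luciferase reporter in A549 cells gives Nrf2 inhibition; an earlier CellTiter-Fluor fluorescent read flags cytotoxicity. Cells in 5% FBS OPTI-MEM received compound dilution series for 18-24 h at 37°C.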

Chain of Peptidyl-prolyl cis-trans isomerase NIMA-interacting 1 (Homo sapiens) (Q13526 whole entry, looked up): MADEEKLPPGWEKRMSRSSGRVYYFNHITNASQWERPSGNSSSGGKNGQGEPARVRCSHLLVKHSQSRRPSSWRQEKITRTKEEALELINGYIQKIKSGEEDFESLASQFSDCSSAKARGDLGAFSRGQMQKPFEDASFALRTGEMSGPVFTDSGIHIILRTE
Chain of Thyrotropin-releasing hormone receptor (Homo sapiens) (P34981 whole entry, looked up): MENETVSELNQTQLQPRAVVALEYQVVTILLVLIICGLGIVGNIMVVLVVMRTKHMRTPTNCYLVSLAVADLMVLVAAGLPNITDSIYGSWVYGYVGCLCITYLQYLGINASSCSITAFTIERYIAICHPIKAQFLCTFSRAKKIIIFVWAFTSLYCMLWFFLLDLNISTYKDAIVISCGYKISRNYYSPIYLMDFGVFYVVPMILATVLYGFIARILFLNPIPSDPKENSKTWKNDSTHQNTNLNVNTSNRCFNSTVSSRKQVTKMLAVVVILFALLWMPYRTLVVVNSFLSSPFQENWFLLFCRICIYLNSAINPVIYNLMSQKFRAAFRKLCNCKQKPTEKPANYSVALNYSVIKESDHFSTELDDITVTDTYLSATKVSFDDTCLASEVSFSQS
Chain of Chromobox protein homolog 1 (Homo sapiens) (P83916 whole entry, looked up): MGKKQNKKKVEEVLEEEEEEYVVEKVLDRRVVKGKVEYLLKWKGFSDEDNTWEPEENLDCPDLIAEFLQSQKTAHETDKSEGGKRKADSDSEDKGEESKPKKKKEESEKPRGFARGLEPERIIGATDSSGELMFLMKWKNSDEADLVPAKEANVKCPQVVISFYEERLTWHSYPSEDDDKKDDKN
Chain of Ubiquitin carboxyl-terminal hydrolase 1 (Homo sapiens) (O94782 whole entry, looked up, the tested form may be a part): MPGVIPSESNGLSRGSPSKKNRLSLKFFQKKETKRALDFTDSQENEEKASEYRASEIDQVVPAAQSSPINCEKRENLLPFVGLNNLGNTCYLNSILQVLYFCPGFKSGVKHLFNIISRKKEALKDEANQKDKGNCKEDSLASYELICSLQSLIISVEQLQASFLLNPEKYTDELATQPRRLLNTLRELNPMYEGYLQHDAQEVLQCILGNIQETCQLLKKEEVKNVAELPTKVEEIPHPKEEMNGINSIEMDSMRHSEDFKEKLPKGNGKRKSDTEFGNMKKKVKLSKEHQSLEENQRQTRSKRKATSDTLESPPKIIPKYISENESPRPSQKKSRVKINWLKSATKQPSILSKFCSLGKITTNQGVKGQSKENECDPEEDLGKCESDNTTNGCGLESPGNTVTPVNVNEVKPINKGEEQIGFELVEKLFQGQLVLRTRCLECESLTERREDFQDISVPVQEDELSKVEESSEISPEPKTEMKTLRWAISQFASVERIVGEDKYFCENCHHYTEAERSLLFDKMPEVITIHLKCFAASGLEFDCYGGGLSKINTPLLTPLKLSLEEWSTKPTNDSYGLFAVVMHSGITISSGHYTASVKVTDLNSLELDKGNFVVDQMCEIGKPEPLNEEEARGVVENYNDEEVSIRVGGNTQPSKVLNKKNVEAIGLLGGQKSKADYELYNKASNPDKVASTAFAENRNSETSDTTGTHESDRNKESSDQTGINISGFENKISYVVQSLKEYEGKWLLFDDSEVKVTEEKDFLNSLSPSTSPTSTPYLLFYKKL
Chain of Methanococcus maripaludis chaperonin (MmCpn) (Q6LX38 1-543): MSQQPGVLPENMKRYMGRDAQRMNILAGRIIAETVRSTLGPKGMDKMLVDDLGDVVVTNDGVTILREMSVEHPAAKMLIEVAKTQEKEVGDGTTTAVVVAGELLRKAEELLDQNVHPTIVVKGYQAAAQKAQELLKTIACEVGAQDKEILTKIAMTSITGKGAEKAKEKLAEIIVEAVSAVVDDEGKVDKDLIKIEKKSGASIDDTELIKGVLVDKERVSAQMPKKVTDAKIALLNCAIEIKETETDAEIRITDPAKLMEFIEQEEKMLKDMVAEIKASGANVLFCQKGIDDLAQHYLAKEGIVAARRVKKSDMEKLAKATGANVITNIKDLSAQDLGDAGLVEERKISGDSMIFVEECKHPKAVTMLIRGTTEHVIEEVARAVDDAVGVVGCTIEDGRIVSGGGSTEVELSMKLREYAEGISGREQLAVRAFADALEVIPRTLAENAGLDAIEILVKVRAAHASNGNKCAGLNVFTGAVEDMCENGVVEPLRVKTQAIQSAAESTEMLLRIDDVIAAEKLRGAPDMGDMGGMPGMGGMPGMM
Chain of Galactokinase (Homo sapiens) (P51570 whole entry, looked up): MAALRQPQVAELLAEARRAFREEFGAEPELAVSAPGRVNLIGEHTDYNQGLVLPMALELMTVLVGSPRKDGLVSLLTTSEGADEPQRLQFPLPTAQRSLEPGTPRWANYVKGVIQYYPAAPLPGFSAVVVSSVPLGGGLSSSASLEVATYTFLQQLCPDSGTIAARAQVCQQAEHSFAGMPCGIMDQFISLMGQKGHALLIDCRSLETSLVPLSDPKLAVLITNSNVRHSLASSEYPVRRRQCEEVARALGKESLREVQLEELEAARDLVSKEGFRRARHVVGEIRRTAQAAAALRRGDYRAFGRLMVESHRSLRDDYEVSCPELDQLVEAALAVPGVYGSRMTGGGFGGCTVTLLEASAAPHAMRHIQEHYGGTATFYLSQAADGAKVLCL
Chain of Phosphoglycerate kinase, glycosomal (Trypanosoma brucei brucei) (P07378 whole entry, looked up): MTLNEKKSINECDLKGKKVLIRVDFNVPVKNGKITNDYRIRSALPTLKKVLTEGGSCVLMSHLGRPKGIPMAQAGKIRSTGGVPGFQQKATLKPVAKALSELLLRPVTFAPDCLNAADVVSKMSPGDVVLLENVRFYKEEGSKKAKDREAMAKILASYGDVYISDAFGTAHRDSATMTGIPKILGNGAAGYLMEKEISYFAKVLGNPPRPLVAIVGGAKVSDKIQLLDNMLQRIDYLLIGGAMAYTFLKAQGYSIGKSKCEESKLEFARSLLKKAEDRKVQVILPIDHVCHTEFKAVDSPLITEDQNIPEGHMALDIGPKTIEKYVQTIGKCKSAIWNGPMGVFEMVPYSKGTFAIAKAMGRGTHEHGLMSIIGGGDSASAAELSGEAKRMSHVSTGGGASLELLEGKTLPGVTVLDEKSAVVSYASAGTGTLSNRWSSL
Chain of D(1A) dopamine receptor (Homo sapiens) (P21728 whole entry, looked up): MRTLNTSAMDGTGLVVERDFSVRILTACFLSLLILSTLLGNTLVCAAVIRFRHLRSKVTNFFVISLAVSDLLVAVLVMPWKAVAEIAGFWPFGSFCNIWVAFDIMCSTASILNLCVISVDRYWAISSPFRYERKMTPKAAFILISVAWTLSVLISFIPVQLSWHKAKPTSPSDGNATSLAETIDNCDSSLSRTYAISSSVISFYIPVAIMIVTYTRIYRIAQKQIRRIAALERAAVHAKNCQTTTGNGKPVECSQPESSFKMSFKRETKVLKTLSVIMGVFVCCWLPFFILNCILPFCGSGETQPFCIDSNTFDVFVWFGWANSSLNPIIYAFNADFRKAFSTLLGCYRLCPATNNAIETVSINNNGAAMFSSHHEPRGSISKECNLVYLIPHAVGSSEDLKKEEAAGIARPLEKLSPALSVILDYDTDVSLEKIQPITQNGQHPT
Chain of Thyrotropin receptor (Homo sapiens) (P16473 whole entry, looked up): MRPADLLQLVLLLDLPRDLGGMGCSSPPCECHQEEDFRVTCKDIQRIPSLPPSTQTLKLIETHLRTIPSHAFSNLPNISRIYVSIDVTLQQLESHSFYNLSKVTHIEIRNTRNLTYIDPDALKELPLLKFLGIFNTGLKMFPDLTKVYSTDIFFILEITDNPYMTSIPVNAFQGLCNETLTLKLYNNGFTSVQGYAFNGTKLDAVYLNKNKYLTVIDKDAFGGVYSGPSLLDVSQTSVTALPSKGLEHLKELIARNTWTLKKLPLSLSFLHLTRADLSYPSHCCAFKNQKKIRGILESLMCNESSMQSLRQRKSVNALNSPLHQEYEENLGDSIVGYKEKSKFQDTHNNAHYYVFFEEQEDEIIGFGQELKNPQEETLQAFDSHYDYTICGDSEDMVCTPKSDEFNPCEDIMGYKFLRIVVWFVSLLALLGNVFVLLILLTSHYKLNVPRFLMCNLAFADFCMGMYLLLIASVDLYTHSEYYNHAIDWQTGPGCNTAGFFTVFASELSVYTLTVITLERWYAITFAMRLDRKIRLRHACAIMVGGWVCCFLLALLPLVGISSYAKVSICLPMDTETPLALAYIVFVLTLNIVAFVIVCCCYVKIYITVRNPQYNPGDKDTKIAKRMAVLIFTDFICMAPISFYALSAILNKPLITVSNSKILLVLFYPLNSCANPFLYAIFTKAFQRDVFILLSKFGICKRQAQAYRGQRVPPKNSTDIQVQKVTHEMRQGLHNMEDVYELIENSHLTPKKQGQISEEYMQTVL
Chain of phosphoglycerate mutase (Leishmania major) (Q4Q090 1-553): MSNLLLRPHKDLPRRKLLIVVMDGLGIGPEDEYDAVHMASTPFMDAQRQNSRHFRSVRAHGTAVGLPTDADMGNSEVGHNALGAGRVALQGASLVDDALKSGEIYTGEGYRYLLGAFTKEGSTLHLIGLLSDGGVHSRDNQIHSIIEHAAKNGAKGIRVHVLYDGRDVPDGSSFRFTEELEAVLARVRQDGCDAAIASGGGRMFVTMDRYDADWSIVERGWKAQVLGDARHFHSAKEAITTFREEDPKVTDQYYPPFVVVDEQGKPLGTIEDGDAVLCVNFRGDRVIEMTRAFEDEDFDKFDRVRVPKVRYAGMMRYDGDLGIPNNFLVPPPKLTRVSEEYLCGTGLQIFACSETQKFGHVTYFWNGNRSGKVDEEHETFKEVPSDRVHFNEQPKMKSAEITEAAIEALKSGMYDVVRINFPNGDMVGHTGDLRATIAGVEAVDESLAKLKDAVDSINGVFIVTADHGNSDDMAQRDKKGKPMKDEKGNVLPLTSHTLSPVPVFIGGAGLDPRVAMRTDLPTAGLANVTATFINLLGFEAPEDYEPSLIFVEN

On to `O=C1c2ccccc2-c2n[nH]c3cccc1c23`, for which the Potency entry in test [1], in test [5], in test [6], in [7], in test [11] and in [12] was “inactive” each time. Also, the Potency result in test [14] and in test [15] was “inactive” throughout. Further, the compound was classed as inactive in test [2], in test [3], in test [4], in test [8] and in test [10]. For the same compound, the activation in test [9] was 0.75% (inactive). Also, in [13], the Potency is 21.3 µM (active).

For `CC1(C)NC(=O)N(c2ccc([N+](=O)[O-])c(C(F)(F)F)c2)C1=O`, the Potency result in [1], in test [5], in [6], in test [7], in test [11] and in test [12] was “inactive” throughout. In addition, the Potency result in test [13], in [14] and in test [15] was “inactive” each time. Also, the result in test [2], in test [3], in test [4], in test [8], in test [16] and in test [10] was inactive. Also, the result in test [17] and in test [18] was inactive. The activation in test [9] was -3.25% (inactive).

Consider `CCN(CC)C(=S)SSC(=S)N(CC)CC`, for which the Potency in test [1] is 28.2 µM (active); in test [7], 18.3 µM (active); in [11], 0.206 µM (active). Moreover, the outcome in [2], in test [3], in test [16], in test [10] and in [17] was inactive. For the same compound, the activation in test [9] is 4% (inactive). For the same compound, the Potency entry in test [19], in [12], in test [13] and in test [14] was “inactive” each time. The viability change in [19] was 1.38%.

For the compound `O=c1c(O)c(-c2ccc(O)cc2O)oc2cc(O)cc(O)c12`, the Potency is 39.8 µM (active) in test [1] and 50.1 µM (active) in test [14]. The call in test [2], in test [3], in test [4], in test [8], in test [16] and in test [10] was inactive. The outcome in test [18] was inactive. In addition, the Potency result in test [6], in test [7], in test [19], in test [11], in test [13] and in test [15] was “inactive” in each case. Besides, in test [9], the activation was 0.938% (inactive). Moreover, the viability change in test [19] was -13.4%.

`CNC[C@H](O)c1ccc(O)c(O)c1`: the Potency entry in [1], in test [5], in test [7], in test [19], in test [11] and in [13] was “inactive” in each case. Besides, the Potency result in test [14] and in [15] was “inactive” each time. Further, the call in test [2], in test [3], in [8], in test [16], in [10] and in test [17] was inactive. For the same compound, in test [18], the compound was classed as inactive. The activation in [9] is 0.875% (inactive). In test [19], the viability change is 3.45%.
